Laboratory results as given in PubChem BioAssay (NCATS).
Records with an inconclusive call do not appear. Active and inactive are the calls of the source. The call rests on the fitted dose curve; in most records, active means well fitted inhibition curve with a large enough effect; inconclusive means small, poorly fitted or top-dose-only effect; inactive means flat fitted curve, though single readings scatter.

Legend:
Assay in all cases: qHTS profiling for inhibitors of Plasmodium falciparum proliferation (AID 504749); further: nearly all actives have a fitted effect of over 60% in size
Conditions in all cases: P. falciparum in erythrocytes, SYBR Green DNA, 72 h; series mostly up to 28.7 µM
[1] = test system: CP256
In short: (§1)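 Infected RBCs, 0.3% parasitemia/2.5% Hct final; cpd 72 h, 37 C, 5% CO2; lysis buffer with saponin/triton/SYBR Green I, o/n RT dark; FI 485/535; norm. to artemisinin (0.29 uM) and DMSO.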

[2] = test system: CP260
In short: as §1

[3] = test system: CP262
In short: as §1

[4] = test system: CP265
In short: as §1

[5] = test system: CP266
In short: as §1

[6] = test system: CP268
In short: as §1

[7] = test system: CP269
In short: as §1

[8] = test system: CP286
In short: as §1

[9] = test system: CP291
In short: as §1

[10] = test system: CP297
In short: as §1

Measured: Potency
Potency means the concentration at half of the fitted maximal effect.

CC(C)O
inactive: [1] | [2] | [3] | [4] | [5] | [6] | [7] | [8] | [9] | [10]

CCN(CC)CCOC(=O)c1cccnc1
inactive: [1] | [2] | [3] | [4] | [5] | [6] | [7] | [8] | [9] | [10]

CCCc1ccc(C(=O)O)cc1
inactive: [1] | [2] | [3] | [4] | [5] | [6] | [7] | [8] | [9] | [10]

O=C(O)[C@H]1CN(C/C=C/P(=O)(O)O)CCN1
inactive: [1] | [2] | [3] | [4] | [5] | [6] | [7] | [8] | [9] | [10]

O=C(/C=C/c1cccc(F)c1)NC1CC1
inactive: [1] | [2] | [3] | [4] | [5] | [6] | [7] | [8] | [9] | [10]

Cc1cc(C)c(NC(=O)C[C@H](CC(=O)O)c2cccc3ccccc23)c(C(=O)N2CCC3(CCCC3)CC2)c1
inactive: [1] | [2] | [3] | [4] | [5] | [6] | [7] | [8] | [9] | [10]

c1ccc2c(c1)OCC(CN1CCCCC1)O2 (stereo not given)
inactive: [1] | [2] | [3] | [4] | [5] | [6] | [7] | [8] | [9] | [10]

CC(=O)[C@H]1CC[C@H]2[C@@H]3C=CC4=CC(=O)CC[C@@]4(C)[C@H]3CC[C@]12C
inactive: [1] | [2] | [3] | [4] | [5] | [6] | [7] | [8] | [9] | [10]

OB(O)O
inactive: [1] | [2] | [3] | [4] | [5] | [6] | [7] | [8] | [9] | [10]

CC(C)(C)c1ccc2c(S(=O)(=O)O)c(C(C)(C)C)ccc2c1
inactive: [1] | [2] | [3] | [4] | [5] | [6] | [7] | [8] | [9] | [10]

C=Cc1ccc(S(=O)(=O)O)cc1
inactive: [1] | [2] | [3] | [4] | [5] | [6] | [7] | [8] | [9] | [10]

CC(CNC(=O)c1cccnc1)NC(=O)c1cccnc1 (stereo not given)
inactive: [1] | [2] | [3] | [4] | [5] | [6] | [7] | [8] | [9] | [10]

O=C(NNCNNC(=O)c1ccncc1)c1ccncc1
inactive: [1] | [2] | [3] | [4] | [5] | [6] | [7] | [8] | [9] | [10]

COc1ccc(C(=O)c2ccc(C)cc2)c(O)c1
inactive: [1] | [2] | [3] | [4] | [5] | [6] | [7] | [8] | [9] | [10]

C=CC(C)(O)CC/C=C(\C)CCC=C(C)C (stereo not given)
inactive: [1] | [2] | [3] | [4] | [5] | [6] | [7] | [8] | [9] | [10]

Nc1ncnc2c1ncn2[C@H]1CC[C@@H](CO)O1
inactive: [1] | [2] | [3] | [4] | [5] | [6] | [7] | [8] | [9] | [10]

O=C(O)COc1ccccc1/C=N/NC(=O)c1ccncc1
inactive: [1] | [2] | [3] | [4] | [5] | [6] | [7] | [8] | [9] | [10]

CCOC(=O)[C@@H](N)CS
inactive: [1] | [2] | [3] | [4] | [5] | [6] | [7] | [8] | [9] | [10]

CC(C)[C@@H](N)C(=O)O
inactive: [1] | [2] | [3] | [4] | [5] | [6] | [7] | [8] | [9] | [10]

C=CCCCCCCCCC(=O)OC
inactive: [1] | [2] | [3] | [4] | [5] | [6] | [7] | [8] | [9] | [10]

C[C@H]1O[C@@H](O[C@H]2[C@@H](O)C[C@H](O[C@H]3[C@@H](O)C[C@H](O[C@H]4CC[C@@]5(C)[C@H](CC[C@@H]6[C@@H]5C[C@@H](O)[C@]5(C)[C@@H](C7=CC(=O)OC7)CC[C@]65O)C4)O[C@@H]3C)O[C@@H]2C)C[C@H](O)[C@@H]1O
inactive: [1] | [2] | [3] | [4] | [5] | [6] | [7] | [8] | [9] | [10]

CS(=O)(=O)OCC(O)C(O)COS(C)(=O)=O (stereo not given)
inactive: [1] | [2] | [3] | [4] | [5] | [6] | [7] | [8] | [9] | [10]

CC(C)(CO)[C@@H](O)C(=O)NCCC(=O)NCCSSCCNC(=O)CCNC(=O)[C@H](O)C(C)(C)CO
inactive: [1] | [2] | [3] | [4] | [5] | [6] | [7] | [8] | [9] | [10]

CN[C@@H]1[C@H](O[C@H]2[C@H](O[C@H]3[C@H](O)[C@@H](O)[C@H](N=C(N)N)[C@@H](O)[C@@H]3N=C(N)N)O[C@@H](C)[C@]2(O)C=O)O[C@@H](CO)[C@H](O)[C@H]1O
inactive: [1] | [2] | [3] | [4] | [5] | [6] | [7] | [8] | [9] | [10]

CN=C1C=CC(=C(c2ccc(N(C)C)cc2)c2ccc(N(C)C)cc2)C=C1
active: [1] 0.355 µM | [2] 0.224 µM | [3] 0.757 µM | [4] 0.794 µM | [5] 1.07 µM | [6] 1.69 µM | [7] 0.849 µM | [8] 0.199 µM | [9] 1.07 µM | [10] 1.07 µM

O=C(O)/C=C/c1ccccc1
inactive: [1] | [2] | [3] | [4] | [5] | [6] | [7] | [8] | [9] | [10]

CN1CCC(OC(=O)C(Oc2ccc(Cl)cc2)Oc2ccc(Cl)cc2)CC1
inactive: [1] | [2] | [3] | [4] | [5] | [6] | [7] | [8] | [9] | [10]

CCOc1ccc(NC(=S)Nc2ccc(OCC)cc2)cc1
inactive: [1] | [2] | [3] | [4] | [5] | [6] | [7] | [8] | [9] | [10]

CCCCCCCCCCCCCCCCCC[N+](C)(C)CCC[Si](OC)(OC)OC
inactive: [1] | [2] | [3] | [4] | [5] | [6] | [7] | [8] | [9] | [10]

CCCCCCCCCCCCOCCCN
inactive: [1] | [2] | [3] | [4] | [5] | [6] | [7] | [8] | [9] | [10]

N=C(N)n1cccn1
inactive: [1] | [2] | [3] | [4] | [5] | [6] | [7] | [8] | [9] | [10]

CC1CC(O)CC(C)(C)C1 (stereo not given)
inactive: [1] | [2] | [3] | [4] | [5] | [6] | [7] | [8] | [9] | [10]

c1ccc(-n2cnnn2)cc1
inactive: [1] | [2] | [3] | [4] | [5] | [6] | [7] | [8] | [9] | [10]

FC(F)(F)C(F)(F)C(F)(F)C(F)(F)C(F)(F)C(F)(F)F
inactive: [1] | [2] | [3] | [4] | [5] | [6] | [7] | [8] | [9] | [10]

OC[C@H]1O[C@@](CO)(O[C@H]2O[C@H](CO)[C@@H](O)[C@H](O)[C@H]2O)[C@@H](O)[C@@H]1O
inactive: [1] | [2] | [3] | [4] | [5] | [6] | [7] | [8] | [9] | [10]

NCCN
inactive: [1] | [2] | [3] | [4] | [5] | [6] | [7] | [8] | [9] | [10]

C[C@H](CCCC(C)(C)O)[C@H]1CC[C@H]2[C@@H]3CC=C4C[C@@H](O)CC[C@]4(C)[C@H]3CC[C@]12C
inactive: [1] | [2] | [3] | [4] | [5] | [6] | [7] | [8] | [9] | [10]

CC(=O)Oc1cccc2c1C(=O)c1c(OC(C)=O)cc(C(=O)O)cc1C2=O
inactive: [1] | [2] | [3] | [4] | [5] | [6] | [7] | [8] | [9] | [10]

COC(=O)CC[C@H](N)C(=O)O
inactive: [1] | [2] | [3] | [4] | [5] | [6] | [7] | [8] | [9] | [10]

O=C(O)c1ccc(NC(=O)[C@H](Cc2ccc(O)cc2)NC(=O)c2ccccc2)cc1
inactive: [1] | [2] | [3] | [4] | [5] | [6] | [7] | [8] | [9] | [10]

O=S(=O)(O)CC(S)CS (stereo not given)
inactive: [1] | [2] | [3] | [4] | [5] | [6] | [7] | [8] | [9] | [10]

O=C1c2ccccc2C(=O)C1c1ccc(F)cc1
inactive: [1] | [2] | [3] | [4] | [5] | [6] | [7] | [8] | [9] | [10]

O=C(O)C1=C(CSc2nnnn2CS(=O)(=O)O)CS[C@@H]2[C@H](NC(=O)[C@H](O)c3ccccc3)C(=O)N12
inactive: [1] | [2] | [3] | [4] | [5] | [6] | [7] | [8] | [9] | [10]
